Assay results: PubChem BioAssay (NCI)
Compounds without any hit were thinned out: in the full panel of roughly 79,000, 15% have a hit. Unmarked numbers belong to inactive results. The source made the active and inactive calls. No stated cut-off is given here; in the data, active means growth inhibition above about 70%; inactive means the rest.

Experiments:
[1] = NCI Yeast Anticancer Drug Screen. Data for the rad50 strain (AID 155);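 further: 0% = growth of vehicle-only cultures of the same strain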; conditions: S. cerevisiae rad50 strain growth inhibition; at 50.0 µM; active compounds read high
Summary of the method: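 DNA repair mutant yeast, compound exposure, growth read-out; inhibition is taken relative to vehicle.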

[2] = NCI Yeast Anticancer Drug Screen. Data for the mec2-1 strain (AID 157); conditions: S. cerevisiae mec2-1 strain, at 50.0 µM, active compounds read high
Summary of the method: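 Yeast mec2-1 mutant treated with compound. Readout: growth inhibition vs vehicle controls.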

[3] = NCI Yeast Anticancer Drug Screen. Data for the sgs1 mgt1 strain (AID 161);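 further: 0% = growth of cultures given vehicle only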; conditions: S. cerevisiae sgs1 mgt1 strain, at 50.0 µM, active compounds read high
Summary of the method: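 Genetically altered yeast, compound exposure, growth inhibition relative to vehicle.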

[4] = NCI Yeast Anticancer Drug Screen. Data for the cln2 rad14 strain (AID 165);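 further: 0% = growth equal to vehicle treated cultures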; conditions: S. cerevisiae cln2 rad14 strain, at 50.0 µM, active compounds read high
Summary of the method: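 cln2 rad14 yeast strain; compound exposure; growth inhibition read vs vehicle controls.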

[5] = NCI Yeast Anticancer Drug Screen. Data for the bub3 strain (AID 167); conditions: S. cerevisiae bub3 mutant strain, at 50.0 µM, active compounds read high
Summary of the method: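 In this screen, a yeast mutant lacking normal mitotic checkpoint function is challenged with compound. Relative growth versus vehicle gives the inhibition value.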

[6] = NCI Yeast Anticancer Drug Screen. Data for the mlh1 rad18 strain (AID 175); conditions: S. cerevisiae mlh1 rad18 strain growth inhibition; at 50.0 µM; active compounds read high
Summary of the method: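 Yeast w/ defined DNA-repair lesions; compound exposure; growth vs vehicle controls → % inhibition.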

CC(=O)OC(C)N(C(C)=O)c1ncc([N+](=O)[O-])s1 (stereo unspecified)
growth inhibition [1]: -21.8% | growth inhibition [2]: 2.4% | growth inhibition [3]: -2.95% | growth inhibition [4]: -14.3% | growth inhibition [5]: 46.5% | growth inhibition [6]: 4.55%

Cc1cc2ncn(C3CCCO3)c2cc1C (stereo unspecified)
growth inhibition [1]: 6.35% | growth inhibition [2]: -6.1% | growth inhibition [3]: -14.3% | growth inhibition [4]: 3.45% | growth inhibition [5]: 3.7% | growth inhibition [6]: -23.1%

CCOC(=O)Cc1[nH]c(C(=O)OCC)c(CC(=O)OCC)c1C(=O)OCC
growth inhibition [1]: 6.3% | growth inhibition [2]: 8.45% | growth inhibition [3]: 8.3% | growth inhibition [4]: -4.2% | growth inhibition [5]: 0.1% | growth inhibition [6]: 15.7%

Cc1cc(N(CCC#N)CCC#N)ccc1/C=C\C(=O)Nc1ccccc1
growth inhibition [1]: 19.3% | growth inhibition [2]: 16.3% | growth inhibition [3]: -10.8% | growth inhibition [4]: 10.2% | growth inhibition [5]: 36.7% | growth inhibition [6]: 4.55%

CCOC(CN/C(=C/c1ccc2ccccc2[n+]1C)SC)OCC
growth inhibition [1]: -10.8% | growth inhibition [2]: 9.15% | growth inhibition [3]: -8.4% | growth inhibition [4]: -12.1% | growth inhibition [5]: -32.8% | growth inhibition [6]: -8.2%

Cc1cc[c]([Sb]2([c]3ccc(C)cc3)([c]3ccc(C)cc3)[NH]c3cc(C(c4ccccc4)(c4ccccc4)c4ccccc4)cc(C(C)(C)C)c3[O]2)cc1
growth inhibition [1]: -1.65% | growth inhibition [2]: 14.3% | growth inhibition [3]: 5.15% | growth inhibition [4]: -23.6% | growth inhibition [5]: -1.25% | growth inhibition [6]: 11.1%

O=C(Oc1ccccc1)c1ccc(C(=O)Oc2ccccc2)cc1
growth inhibition [1]: 9% | growth inhibition [2]: 28.7% | growth inhibition [3]: 15.8% | growth inhibition [4]: 3.9% | growth inhibition [5]: 43.1% | growth inhibition [6]: 11.6%

Nc1nc2nc(Br)[nH]c2c(=O)[nH]1
growth inhibition [1]: -5.5% | growth inhibition [2]: -7.9% | growth inhibition [3]: -29.3% | growth inhibition [4]: -17.2% | growth inhibition [5]: -14.2% | growth inhibition [6]: -33.9%

Cc1cc2c(cc1Cl)SC(NNC(=O)c1ccncc1)=NS2(=O)=O
growth inhibition [1]: -42.5% | growth inhibition [2]: -39.8% | growth inhibition [3]: -45.9% | growth inhibition [4]: -32.4% | growth inhibition [5]: -63.4% | growth inhibition [6]: -9.4%

C[CH2][Sn]([CH2]C)([N](c1ccccn1)c1ccccn1)[N](c1ccccn1)c1ccccn1
growth inhibition [1]: -1.75% | growth inhibition [2]: -2.25% | growth inhibition [3]: -26.2% | growth inhibition [4]: 4.3% | growth inhibition [5]: -0.6% | growth inhibition [6]: -25.1%

Cc1ccc(NC(=S)N2CCCCC2C)cc1C (stereo unspecified)
growth inhibition [1]: 17.9% | growth inhibition [2]: 11.7% | growth inhibition [3]: 12.7% | growth inhibition [4]: 3.1% | growth inhibition [5]: 16.6% | growth inhibition [6]: -6.15%

O=C(O)c1csc(C(=O)O)c1
growth inhibition [1]: 8.5% | growth inhibition [2]: -1.1% | growth inhibition [3]: 9.05% | growth inhibition [4]: 2.3% | growth inhibition [5]: 12.4% | growth inhibition [6]: 8.35%

C=CCc1c(O)c2ccccc2[nH]c1=O
growth inhibition [1]: -5.35% | growth inhibition [2]: 15.6% | growth inhibition [3]: -25.9% | growth inhibition [4]: 12.7% | growth inhibition [5]: 4.45% | growth inhibition [6]: 1.5%

O=C(O)C1C(C(=O)O)C2C3C4C1C1C2C3C41 (stereo unspecified)
growth inhibition [1]: 2.9% | growth inhibition [2]: 3.15% | growth inhibition [3]: -4.2% | growth inhibition [4]: -21.9% | growth inhibition [5]: 13.3% | growth inhibition [6]: -0.15%

CN(C)CC1OCCc2ccccc21 (stereo unspecified)
growth inhibition [1]: 10.1% | growth inhibition [2]: 2.9% | growth inhibition [3]: 3.75% | growth inhibition [4]: 0.6% | growth inhibition [5]: 6.05% | growth inhibition [6]: 10%

Cc1nn(-c2ccccc2)c(SC(C)(C)C)c1C=NCCN=Cc1c(C)nn(-c2ccccc2)c1SC(C)(C)C
growth inhibition [1]: 28.6% | growth inhibition [2]: 15.3% | growth inhibition [3]: 18.2% | growth inhibition [4]: 24.3% | growth inhibition [5]: -5.85% | growth inhibition [6]: 18.8%

COC(=O)CCNC(=O)c1ccccc1
growth inhibition [1]: 3.5% | growth inhibition [2]: -1.6% | growth inhibition [3]: -4.75% | growth inhibition [4]: -5.75% | growth inhibition [5]: 1.2% | growth inhibition [6]: -3.25%

CCOC(=O)C(=NNc1cc(OC)c(Cl)cc1OC)C(=O)OCC
growth inhibition [1]: 8.25% | growth inhibition [2]: -9.95% | growth inhibition [3]: -7.4% | growth inhibition [4]: -25.4% | growth inhibition [5]: 1.7% | growth inhibition [6]: 6.05%

O=C1OC(c2ccccc2)=N/C1=C\c1cccnc1
growth inhibition [1]: 12.3% | growth inhibition [2]: -3.25% | growth inhibition [3]: 0% | growth inhibition [4]: -10.3% | growth inhibition [5]: -5.8% | growth inhibition [6]: 13.1%

COC(=O)C1[C@@H](C(=O)OC)C12C=Cc1ccccc1C=C2 (stereo partly specified)
growth inhibition [1]: -33.2% | growth inhibition [2]: -47% | growth inhibition [3]: -50.2% | growth inhibition [4]: 1.05% | growth inhibition [5]: -28.6% | growth inhibition [6]: -25.4%

O=C(NC[N+]12CCO[B-]1(c1ccc(Cl)cc1)OCC2)c1ccccc1O (stereo unspecified)
growth inhibition [1]: 19.2% | growth inhibition [2]: 0.25% | growth inhibition [3]: 24.1% | growth inhibition [4]: 25% | growth inhibition [5]: 24% | growth inhibition [6]: 56.3%

CN(C)P(=O)(Nc1ccc(Cl)cc1)Nc1ccc(Cl)cc1
growth inhibition [1]: 11.7% | growth inhibition [2]: -1.9% | growth inhibition [3]: 2.1% | growth inhibition [4]: 3.9% | growth inhibition [5]: 12.7% | growth inhibition [6]: 7.5%

CCN(CC)CCOC(=O)Cc1ccccc1
growth inhibition [1]: -8.9% | growth inhibition [2]: -12.7% | growth inhibition [3]: 19.9% | growth inhibition [4]: 7.65% | growth inhibition [5]: 6.5% | growth inhibition [6]: 0.9%

COc1ccc(C(CCOS(=O)(=O)c2ccc(Br)cc2)(c2ccc(OC)cc2)c2ccc(OC)cc2)cc1
growth inhibition [1]: 0.9% | growth inhibition [2]: 12.8% | growth inhibition [3]: -13.1% | growth inhibition [4]: -23.6% | growth inhibition [5]: 0% | growth inhibition [6]: 15.6%

O=C1C=C(Nc2ccccc2)c2ccc(S(=O)(=O)O)cc2C1=O
growth inhibition [1]: 0.4% | growth inhibition [2]: -6.9% | growth inhibition [3]: 10.1% | growth inhibition [4]: -0.8% | growth inhibition [5]: -29.1% | growth inhibition [6]: -6.55%

Cn1c(N)c(/C=C/C(=O)Oc2ccccc2)c(=O)n(C)c1=O
growth inhibition [1]: 49.7% | growth inhibition [2]: 18.4% | growth inhibition [3]: 16.5% | growth inhibition [4]: 16.8% | growth inhibition [5]: -8.8% | growth inhibition [6]: -43.1%

CN1CCC2(CC1)C(=O)N(NC(N)=O)C(=O)C2c1ccccc1 (stereo unspecified)
growth inhibition [1]: 15% | growth inhibition [2]: 2.15% | growth inhibition [3]: 5.7% | growth inhibition [4]: 1.2% | growth inhibition [5]: 1% | growth inhibition [6]: 13.8%

CSCCC(C(=O)O)N(C)C (stereo unspecified)
growth inhibition [1]: -4.3% | growth inhibition [2]: -21.3% | growth inhibition [3]: -17.3% | growth inhibition [4]: -2.9% | growth inhibition [5]: -19.6% | growth inhibition [6]: -18%

Cc1ccc(N=C(C(=O)c2ccccc2)C(Nc2ccc(C)cc2)C(=O)c2ccccc2)cc1 (stereo unspecified)
growth inhibition [1]: 23.8% | growth inhibition [2]: 3.25% | growth inhibition [3]: 17.8% | growth inhibition [4]: 20.8% | growth inhibition [5]: -3.7% | growth inhibition [6]: 10.7%

O=C(O)C1CC=CCC1C(=O)Nc1cccc(O)c1 (stereo unspecified)
growth inhibition [1]: -16.9% | growth inhibition [2]: -30.8% | growth inhibition [3]: -51.7% | growth inhibition [4]: 38.5% | growth inhibition [5]: -40% | growth inhibition [6]: 6.25%

Cc1ccc2c(c1)CCCN2
growth inhibition [1]: 7.2% | growth inhibition [2]: 11.2% | growth inhibition [3]: 4.65% | growth inhibition [4]: 21.6% | growth inhibition [5]: 9.8% | growth inhibition [6]: 7.55%

O=C(Nc1ccccc1)c1cccn1-c1ccccc1
growth inhibition [1]: 2.7% | growth inhibition [2]: -13.1% | growth inhibition [3]: 12.1% | growth inhibition [4]: 13.5% | growth inhibition [5]: -19% | growth inhibition [6]: -2.95%

CCOC(=O)C(=O)Nc1nc2ccc(OC)cc2s1
growth inhibition [1]: -39.8% | growth inhibition [2]: -7.3% | growth inhibition [3]: -10.8% | growth inhibition [4]: 6.75% | growth inhibition [5]: 0.15% | growth inhibition [6]: 9.25%

N#CCCN(CCC#N)c1ccc(/C=C2\N=C(CN3C(=O)c4ccccc4C3=O)OC2=O)cc1
growth inhibition [1]: -20.1% | growth inhibition [2]: 4.25% | growth inhibition [3]: 7.05% | growth inhibition [4]: 11.3% | growth inhibition [5]: 0.05% | growth inhibition [6]: 7.55%

COc1cc2c(cc1OC)C(CS(C)=O)Cc1cc(OC)c(OC)cc1N(C)CCC2 (stereo unspecified)
growth inhibition [1]: 10.5% | growth inhibition [2]: 19.4% | growth inhibition [3]: 14.2% | growth inhibition [4]: 10.6% | growth inhibition [5]: -1.55% | growth inhibition [6]: 29.9%

O=C(O)CCC(=O)Nc1ccc(S(=O)(=O)Nc2nccs2)cc1
growth inhibition [1]: -18% | growth inhibition [2]: -36.2% | growth inhibition [3]: -16.5% | growth inhibition [4]: -17.9% | growth inhibition [5]: -18.3% | growth inhibition [6]: -14.6%

CC1Cc2cc(O)ccc2C2[C@@H]1C1CC[C@H](O)[C@@]1(C)C[C@@H]2O[N+](=O)[O-] (stereo partly specified)
growth inhibition [1]: 18.5% | growth inhibition [2]: 19.7% | growth inhibition [3]: 55.8% | growth inhibition [4]: 47.3% | growth inhibition [5]: 60.9% | growth inhibition [6]: 83% (active)

N#CCCC(CC#N)C1([N+](=O)[O-])CCCCC1 (stereo unspecified)
growth inhibition [1]: 23.8% | growth inhibition [2]: 29.2% | growth inhibition [3]: 7.85% | growth inhibition [4]: 53.1% | growth inhibition [5]: 32.8% | growth inhibition [6]: 3.55%

CCCCOc1n[nH]c(=O)c2ccccc12
growth inhibition [1]: -2.4% | growth inhibition [2]: -13% | growth inhibition [3]: -3.65% | growth inhibition [4]: -25.4% | growth inhibition [5]: -7.9% | growth inhibition [6]: 8.6%

Cc1cccc(C(C)(C)C)c1NC(=O)C(=O)C(C(=O)/C=C\c1ccccc1)C1OC(=O)c2ccccc21 (stereo unspecified)
growth inhibition [1]: 7.4% | growth inhibition [2]: -4.95% | growth inhibition [3]: 12.3% | growth inhibition [4]: 30.4% | growth inhibition [5]: 13.8% | growth inhibition [6]: 6.1%

O=P12N(CCN1c1ccccc1)CCN2c1ccccc1
growth inhibition [1]: -26.4% | growth inhibition [2]: -34.1% | growth inhibition [3]: -13.8% | growth inhibition [4]: 19.6% | growth inhibition [5]: 10.2% | growth inhibition [6]: -25.5%
